TDP1 cell CPT: DT40-hTDP1 cell growth loss with CPT; Potency, µM (titrated, usually from 46.2 µM), actives largely listed as inhibitors; chicken DT40 Tdp1-/-;hTDP1 cells + 20 nM CPT, ATP luminescence, 48 h; 420,000 compounds, 12% hits; also: nearly all actives have a fitted effect of over 55% in size
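Chicken DT40 Tdp1-/- cells stably complemented with human TDP1 were seeded at 400 cells/well in medium containing 20 nM camptothecin, exposed to pin-transferred compounds, and grown at 37 °C for at least 48 hr. Viability was read as ATP luminescence.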
IL1B secr inh: blocks inflammasome-driven IL-1 beta release; THP-1 LPS/ATP IL-1B secretion, AlphaLISA, 16 h; hits give low values; 360,000 compounds, 4.7% hits; activity change, % at 57.5 µM; AID 743279; in the data active = activity change below about -50%; inconclusive = mostly about -30% to -49%
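THP-1 cells pretreated 1 hr with compounds (up to 57.5 uM final), then stimulated with LPS (250 ng/mL final) plus ATP (1.25 mM final); secreted IL-1B measured by AlphaLISA after 16 hr, decreased signal indicating inhibition.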
BCR signal inh: inhibitors of chronic active B-cell receptor signaling; ABC-DLBCL IkBa-CBG/CBR reporter, luminescence ratio, 4 h; Potency, µM (doses to about 46.1 µM), hits mostly inhibitors; 340,000 compounds, 0.05% hits; AID 493014; active = well fitted inhibition curve with a large enough effect in the signal ratio, with a control signal flat, not every such curve was filed as active; inconclusive = small, poorly fitted or top-dose-only effect, or effect the other way, or a change in a side signal; the % refers to the signal ratio
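TMD8 human ABC-DLBCL cells with doxycycline-inducible IκBα–green luciferase fusion and unfused red luciferase, in 0.5% FBS medium; compounds up to 46 uM, 4 h at 37C. Green/red luminescence ratio, filter-overlap corrected, fitted to concentration-response curves.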
MCF10A rereplic: DNA re-replication induction in MCF 10a cells. MCF 10A DNA re-replication, Hoechst nuclear intensity, 48 h. Potency, µM (top dose mostly 46.1 µM), hits mostly activators. 350,000 compounds, 2.9% hits. AID 624296; also: nearly all actives have a fitted effect of over 50% in size
SW480 rerep: DNA re-replication induction in SW480 cells. SW480 DNA re-replication, Hoechst DNA content imaging, 48 h. Potency, µM (titrated, usually from 46.1 µM), actives largely listed as activators. 340,000 compounds, 1.8% hits; also: nearly all actives have a fitted effect of over 55% in size
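Hoechst fluorescence of nuclei (405 nm excitation, 500-530 nm emission) measured by plate-scanning imager after 48 hr compound exposure at 37 C; re-replication scored as increased number of nuclei with elevated intensity.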
TDP1 cell noCPT: qHTS for Inhibitors of human tyrosyl-DNA phosphodiesterase 1 (TDP1): qHTS in cells in absence of CPT | DT40 Tdp1-/- hTDP1 cells, no CPT, ATP luminescence, 48 h | Potency, µM (doses to about 46.2 µM), usual class: inhibitors | 420,000 compounds, 15% hits | AID 686978, 2013; also: nearly all actives have a fitted effect of over 55% in size
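Luminescent ATP content (CellTiter-Glo) served as the growth readout. Knockout chicken DT40 cells expressing human TDP1 were exposed to compounds without camptothecin for a minimum 48 hr at 37 °C.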
Numbers stand for hits; - = inactive; ? = inconclusive; . = no result shown; [ ] = remark or other dose. An excerpt weighted towards active compounds, which were near 19% of everything screened. Unless noted, calls follow the shape of the dose curve; as a rule, active = well fitted curve in the direction sought with a large enough effect; inconclusive = small, poorly fitted or top-dose-only effect, or another doubt; inactive = no such curve, though single readings can be large; an effect the other way counts as inactive or inconclusive.

SMILES	TDP1 cell CPT	IL1B secr inh	BCR signal inh	MCF10A rereplic	SW480 rerep	TDP1 cell noCPT
S=C(Nc1ccc(Br)cc1Cl)N1CCN(c2ccccn2)CC1	-	-	-	-	-	-
Cc1[nH]nc(-c2ccc(O)cc2O)c1-c1nc2ccccc2s1	?	-82	?	-	-	?
Fc1ccc2cnc(CCO[C@H]3CCCCO3)cc2c1	-	-	?	-	-	-
N#Cc1c(N2CCN(C(=O)c3ccco3)CC2)nc(-c2ccccc2)c2c1CCCC2	25.9µM	-51.7	?	-	-	?
Cc1ccc(C)c(C(=O)Cn2c(NCCO)nc3ccccc32)c1	?	-	-	-	-	-
CCc1nc(N)c(C#N)c(-c2cccc3ccccc23)c1C	-	-	-	-	-	-
CC1(C)CC2(C)CC(=O)C1C(C(=O)O)C2C(=O)O (centres undefined)	-	-	.	.	.	-
O=C(Nc1ccc(OC(F)(F)F)cc1)Nc1cccc([N+](=O)[O-])c1	2.91µM	-106.0	?	11.6µM	?	4.11µM
CN(C(=O)c1cccc(NC(=O)Cc2ccc(NC(=O)C3CCCN(C(=O)C4CCC4)C3)cc2)c1)C1CCCCC1 (centres undefined)	23µM	-	.	?	-	?
Cc1ccc(S(=O)(=O)N(Cc2nc(-c3cccc(C)c3)no2)C2CCCCC2)cc1	?	.	.	.	.	10.3µM
C[C@H]1CN([C@@H](C)CO)C(=O)c2cc(Br)cnc2O[C@H]1CN(C)Cc1ccc(Oc2ccccc2)cc1	18µM	?	.	.	.	16µM
Cc1cccc(N(C(=O)CCC(=O)Nc2cc(C)on2)C(C(=O)NC2CCCC2)c2ccccc2)c1 (centres undefined)	-	-	-	-	-	?
COc1ccccc1C1CN(Cc2cnn(C)c2C)Cc2ccccc2O1 (centres undefined)	-[9.04 µM]	.	.	.	.	-
COc1ccc(CCCNC(=O)C2Cc3c(-c4ccc(NC(C)=O)cc4)ccnc3O2)cc1 (centres undefined)	16µM	-	.	.	.	18µM
COCC(=O)N1CCCC(C(=O)c2ccc(-c3ccccc3)c(F)c2)C1 (centres undefined)	20.6µM	-	-	?	-	14.6µM
CCN1CCCC1CNC(=O)c1cnn(-c2nccc(-c3ccc(C)o3)n2)c1C1CC1 (centres undefined)	-	.	.	.	.	-
COC(=O)[C@@]12CCCN1[C@H](c1ccc(-c3ccccc3)cc1)[C@@H]1C(=O)N(C)C(=O)[C@@H]12	23µM	-	-	-	-	18µM
N#C/C(=N\Nc1ccc(S(=O)(=O)N2CCOCC2)cc1)C(N)=S	?	-	-	-	-	?
N#C/C(=C\Nc1ccc2cn[nH]c2c1)c1nc(-c2ccc(Cl)cc2)cs1	?	-	?	?	?	23.1µM
O=C(C(=O)N1CCN(Cc2ccc3c(c2)OCO3)CC1)c1c[nH]c2ccccc12	?	-	?	-	-	-
Cc1ccc(C(=O)N2C(CC(=O)Nc3ccc(Cl)cc3)C(=O)NC3CCCCC32)cc1 (centres undefined)	16µM	-	?	-	23µM	?
O=C(NCC1CCCO1)C1CCN(S(=O)(=O)c2ccc(Br)cc2)CC1 (centres undefined)	-	-	-	-	-	-
COc1ccc(CCNCC(=O)Nc2ccc(C)c(Br)c2)cc1OC	9.2µM	-	-	-	-	?
COc1ccc(/C=C/C(=O)O/N=C(\N)c2ccccc2)cc1OC	-	-	?	-	-	-
